Where “and” joins values, the source holds several entries; their conditions need not be identical. Equal values may be shown once. Where a name gives a salt, the structure may show the parent alone.
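Also: purified Escherichia coli-expressed rice kinase domain construct.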

The first assay deals with LOC_OS05G07850-cb002. The assay can be described thus: thermal shift delta Tm vs DMSO control; higher = stronger stabilization (binding). The following applies: 12.5 µM; protein concentration 2 µM. In a few lines: (§1)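 Thermal shift values come from differential scanning fluorimetry on purified rice kinase domains made in E. coli, with melting temperatures obtained from Boltzmann fits. Samples of 19.5 μl held 2 μM kinase, 100 mM potassium phosphate pH 7.5, 150 mM NaCl, 10% glycerol, 5 × SYPRO Orange and compound in DMSO, and were heated from 25°C to 95°C at 0.05°C/s. Each shift is a triplicate mean relative to the DMSO-only protein sample.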
With `CC#CC(=O)Nc1ccc2ncnc(Nc3cccc(Br)c3)c2c1`, the “thermal shift delta Tm” value was found to be 9.9 °C.
Same read-out and setting: for `Cc1c(C(=O)N2CCOc3ccc(-c4ccc(N)nc4)cc3C2)ccc(S(C)(=O)=O)c1F` the value was 0.91 °C.
Regarding `COc1ccc(-c2ccc3c(N4CCOCC4)nc(N4C[C@@H](C)O[C@@H](C)C4)nc3n2)cc1CO`, the “thermal shift delta Tm” value is -0.78 °C.
Consider `O=C(Nc1cnn2ccc(N3CCC[C@@H]3c3cc(F)ccc3F)nc12)N1CC[C@H](O)C1` [Larotrectinib (LOXO-101) sulfate], for which the “thermal shift delta Tm” value is 5.23 °C.
For the compound `O=C(NCCCNc1nc(Nc2cccc(NC(=O)N3CCCC3)c2)ncc1I)c1cccs1`, the “thermal shift delta Tm” value was 12.1 °C.
As to `Nc1cccc(-c2cc3c(Oc4cccc(O)c4)ncnc3[nH]2)c1`, the “thermal shift delta Tm” value worked out at 11.1 °C.
Consider `CC(C)(C)NC(=O)c1cncn1C1CCN(c2ccc(-c3nnc(C(F)(F)F)o3)cn2)CC1`, for which the “thermal shift delta Tm” value amounted to 0.05 °C.
Turning to `Nc1nc2cc(-c3ccc4ncc(C(=O)N5CCOCC5)n4c3)ccc2o1` [Serabelisib (INK-1117,MLN-1117,TAK-117)], the “thermal shift delta Tm” value worked out at 2.64 °C.
Take `COCCOc1ccc2c(c1)ncn2-c1ccc2cccc(N3CCC(N)CC3)c2n1`: the “thermal shift delta Tm” value worked out at 16.7 °C.
Turning to `CC(C)CCN1c2nc(Nc3cc(F)c(O)c(F)c3)ncc2N(C)C(=O)C1C` (stereo not drawn), the “thermal shift delta Tm” value is 7.46 °C.
Take `O=c1cc(-c2cccc3c2Sc2ccccc2S3)oc(N2CCOCC2)c1`: the “thermal shift delta Tm” value was found to be 0.85 °C.
Regarding `N=C(N)NC(=N)NCCc1ccccc1` [Phenformin HCl], the “thermal shift delta Tm” value was -0.02 °C.
On the same count and under the same terms, the result for `CC(C)=CC[C@@H](O)C1=CC(=O)c2c(O)ccc(O)c2C1=O` [Shikonin] reads -1.47 °C; that for `CCN(CC)CCNC(=O)c1c(C)[nH]c(/C=C2\C(=O)Nc3ccc(F)cc32)c1C` [Sunitinib], 8.4 °C.
As for `Nc1ncnc2c1c(-c1cnc3[nH]ccc3c1)nn2C1CCCC1`, the “thermal shift delta Tm” value came out at 4.79 °C.
For `CC(=O)Nc1cccc(-n2c(=O)n(C3CC3)c(=O)c3c(Nc4ccc(I)cc4F)n(C)c(=O)c(C)c32)c1`, the “thermal shift delta Tm” value was 0.88 °C.
Regarding `O=C(NC[C@H](O)CO)c1ccncc1Nc1ccc(I)cc1F`, the “thermal shift delta Tm” value turned out to be 0.04 °C.
As for `COc1cc2ncnc(Oc3ccc(CC(=O)Nc4cnn(C(C)C)c4)cc3)c2cc1OC`, the “thermal shift delta Tm” value is 8.95 °C.
Turning to `Nc1cccc(S(=O)(=O)N2CCCN(S(=O)(=O)c3ccc4c(c3)OCCO4)CC2)c1`, the “thermal shift delta Tm” value was 0.55 °C.
`CCN1CCN(Cc2ccc(C(=O)Nc3ccc(C)c(Oc4ccc5c(c4)CC(=O)N5)c3)cc2C(F)(F)F)CC1`: the “thermal shift delta Tm” value is -0.13 °C.
For `C=CC(=O)Nc1ccc2ncnc(Nc3ccc(OCc4cccc(F)c4)c(Cl)c3)c2c1`, the “thermal shift delta Tm” value came out at 1.81 °C.
On to `Nc1ccc(-c2ccc3ncc4ccc(=O)n(-c5cccc(C(F)(F)F)c5)c4c3c2)cn1` [Torin 2], for which the “thermal shift delta Tm” value came out at 9.25 °C.
As to `C[C@@H]1CCN(C(=O)CC#N)C[C@@H]1N(C)c1ncnc2[nH]ccc12`, the “thermal shift delta Tm” value was 2.97 °C and 3.63 °C.
For `CN1CCCN(C(=O)c2cccc(-c3ccc(/C=C4/C(=O)Nc5ccc(Cl)cc54)o3)c2)CC1`, the “thermal shift delta Tm” value was determined as 6.78 °C.
As to `C[C@@H](Oc1cc(-c2cnn(C3CCNCC3)c2)cnc1N)c1c(Cl)ccc(F)c1Cl`, the “thermal shift delta Tm” value was determined as 9.7 °C.

A further assay concerns LOC_OS05G16824-cb004. Described as above. The following applies: 12.5 µM; protein concentration 2 µM. In a few lines: as §1
In the case of `c1cncc(CN2CCC(n3ncc4c(N5CCOCC5)nc(-c5ccc6[nH]ccc6c5)nc43)CC2)c1`, the “thermal shift delta Tm” value is -2.75 °C.
`CCCS(=O)(=O)Nc1ccc(F)c(C(=O)c2c[nH]c3ncc(Cl)cc23)c1F`: the “thermal shift delta Tm” value came out at 2.36 °C.
On to `COC(=O)N[C@@H](C)CNc1nccc(-c2cn(C(C)C)nc2-c2cc(Cl)cc(NS(C)(=O)=O)c2F)n1` [Encorafenib (LGX818)], for which the “thermal shift delta Tm” value is -3.57 °C.
Take `O=C1c2c(O)cc(O)cc2OC(c2ccc(O)c(O)c2)C1O` (stereo not drawn) [Taxifolin (Dihydroquercetin)]: the “thermal shift delta Tm” value was -0.02 °C.
Consider `CCCCCCCCCCCCc1ccc(S(=O)(=O)Nc2nncs2)cc1`, for which the “thermal shift delta Tm” value is -2.07 °C.
Still for that read-out and setting: the result for `COc1cc2c(c(OC)c1OC)-c1c(cc3c(c1OC)OCO3)CC(C)C(C)C2` (stereo not drawn) [Schisandrin B (Sch B)] reads -1 °C; that for `CS(=O)(=O)c1ccc(-c2cnc(N)c(C(=O)Nc3ccccc3)n2)cc1`, -1.5 °C.
Still for that read-out and setting: for `CC1Oc2cc(cnc2N)-c2c(nn(C)c2C#N)CN(C)C(=O)c2ccc(F)cc21` (stereo not drawn) the value was -1.64 °C; for `Cc1ccc2nc(NCCN)c3ncc(C)n3c2c1`, -0.92 °C.
For the compound `C[C@@H](N)c1ccc(C(=O)Nc2ccnc3[nH]ccc23)cc1`, the “thermal shift delta Tm” value was -0.56 °C.
For `CCn1c(N)c(C(=O)NC)c(=O)c2ccc(C#CC(C)(O)COC)nc21` (stereo not drawn), the “thermal shift delta Tm” value was determined as 3.79 °C.
For `COC(=O)[C@]12CCC(C)(C)C[C@H]1[C@H]1C(=O)C=C3[C@@]4(C)C=C(C#N)C(=O)C(C)(C)[C@@H]4CC[C@@]3(C)[C@]1(C)CC2` [Bardoxolone Methyl], the “thermal shift delta Tm” value is -7.05 °C.
Take `COc1cc(Nc2ncc(F)c(Nc3ccc4c(n3)N(COP(=O)(O)O)C(=O)C(C)(C)O4)n2)cc(OC)c1OC` [R788 (Fostamatinib) Disodium]: the “thermal shift delta Tm” value came out at 6.19 °C.
`CC#CC(=O)Nc1ccc2ncnc(Nc3cccc(Br)c3)c2c1`: the “thermal shift delta Tm” value is -2.35 °C.
Consider `Cc1c(C(=O)N2CCOc3ccc(-c4ccc(N)nc4)cc3C2)ccc(S(C)(=O)=O)c1F`, for which the “thermal shift delta Tm” value is -4.24 °C.
Consider `COc1ccc(-c2ccc3c(N4CCOCC4)nc(N4C[C@@H](C)O[C@@H](C)C4)nc3n2)cc1CO`, for which the “thermal shift delta Tm” value was -3.16 °C.
Take `O=C(Nc1cnn2ccc(N3CCC[C@@H]3c3cc(F)ccc3F)nc12)N1CC[C@H](O)C1` [Larotrectinib (LOXO-101) sulfate]: the “thermal shift delta Tm” value is 0.04 °C.
Still for that read-out and setting: for `O=C(NCCCNc1nc(Nc2cccc(NC(=O)N3CCCC3)c2)ncc1I)c1cccs1` the value was 10.4 °C.
As to `Nc1cccc(-c2cc3c(Oc4cccc(O)c4)ncnc3[nH]2)c1`, the “thermal shift delta Tm” value amounted to 5.59 °C.
For `CC(C)(C)NC(=O)c1cncn1C1CCN(c2ccc(-c3nnc(C(F)(F)F)o3)cn2)CC1`, the “thermal shift delta Tm” value came out at 0.92 °C.
Consider `Nc1nc2cc(-c3ccc4ncc(C(=O)N5CCOCC5)n4c3)ccc2o1` [Serabelisib (INK-1117,MLN-1117,TAK-117)], for which the “thermal shift delta Tm” value stood at 6.24 °C.
`COCCOc1ccc2c(c1)ncn2-c1ccc2cccc(N3CCC(N)CC3)c2n1`: the “thermal shift delta Tm” value stood at 12.6 °C.
In the case of `CC(C)CCN1c2nc(Nc3cc(F)c(O)c(F)c3)ncc2N(C)C(=O)C1C` (stereo not drawn), the “thermal shift delta Tm” value was 8.92 °C.
For `O=c1cc(-c2cccc3c2Sc2ccccc2S3)oc(N2CCOCC2)c1`, the “thermal shift delta Tm” value amounted to 0.1 °C.
For `N=C(N)NC(=N)NCCc1ccccc1` [Phenformin HCl], the “thermal shift delta Tm” value is -6.46 °C.
Consider `CC(C)=CC[C@@H](O)C1=CC(=O)c2c(O)ccc(O)c2C1=O` [Shikonin], for which the “thermal shift delta Tm” value is -0.18 °C.
`CCN(CC)CCNC(=O)c1c(C)[nH]c(/C=C2\C(=O)Nc3ccc(F)cc32)c1C` [Sunitinib]: the “thermal shift delta Tm” value worked out at 12.1 °C.
Consider `Nc1ncnc2c1c(-c1cnc3[nH]ccc3c1)nn2C1CCCC1`, for which the “thermal shift delta Tm” value was 1.22 °C.
`CC(=O)Nc1cccc(-n2c(=O)n(C3CC3)c(=O)c3c(Nc4ccc(I)cc4F)n(C)c(=O)c(C)c32)c1`: the “thermal shift delta Tm” value is -0.98 °C.
For the compound `O=C(NC[C@H](O)CO)c1ccncc1Nc1ccc(I)cc1F`, the “thermal shift delta Tm” value was -2.59 °C.
On to `COc1cc2ncnc(Oc3ccc(CC(=O)Nc4cnn(C(C)C)c4)cc3)c2cc1OC`, for which the “thermal shift delta Tm” value came to 0.86 °C.
On to `Nc1cccc(S(=O)(=O)N2CCCN(S(=O)(=O)c3ccc4c(c3)OCCO4)CC2)c1`, for which the “thermal shift delta Tm” value is -0.03 °C.
Take `CCN1CCN(Cc2ccc(C(=O)Nc3ccc(C)c(Oc4ccc5c(c4)CC(=O)N5)c3)cc2C(F)(F)F)CC1`: the “thermal shift delta Tm” value worked out at 2.03 °C.
In the case of `C=CC(=O)Nc1ccc2ncnc(Nc3ccc(OCc4cccc(F)c4)c(Cl)c3)c2c1`, the “thermal shift delta Tm” value was 3.11 °C.
For the compound `Nc1ccc(-c2ccc3ncc4ccc(=O)n(-c5cccc(C(F)(F)F)c5)c4c3c2)cn1` [Torin 2], the “thermal shift delta Tm” value was 2.46 °C.
As to `C[C@@H]1CCN(C(=O)CC#N)C[C@@H]1N(C)c1ncnc2[nH]ccc12`, the “thermal shift delta Tm” value is -1.07 °C and 0.7 °C.
Take `CN1CCCN(C(=O)c2cccc(-c3ccc(/C=C4/C(=O)Nc5ccc(Cl)cc54)o3)c2)CC1`: the “thermal shift delta Tm” value worked out at 4.08 °C.
With `C[C@@H](Oc1cc(-c2cnn(C3CCNCC3)c2)cnc1N)c1c(Cl)ccc(F)c1Cl`, the “thermal shift delta Tm” value came out at 4.65 °C.
